Inconclusive results are not listed. Unless noted, calls come from the whole dose curve; as a rule, active = well fitted curve in either direction with a large enough effect (not every such curve was filed as active); inconclusive = small, poorly fitted or top-dose-only effect, or another doubt; inactive = flat fitted curve, though single readings scatter.
tested on: not listed separately; assay: Stat Signaling Pathway (AID 446); conditions: ME-180 (cervical carcinoma) SIE beta-lactamase reporter, IL-6 stimulated, 5 h; at 17.2 µM (top of the series) unless noted;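 note: ME-180 cervical cancer cells given 40 pM IL-6 alongside compound; SIE-controlled beta-lactamase reporter measured as 460/530 nm FRET emission ratio; % is set by controls: 0 for no effect and ±100 for the full control effect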
Method in brief: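 IL-6/STAT signaling read in ME-180 cells via an SIE beta-lactamase reporter. Stimulus was 40 pM IL-6 (its AC50) for 5 hrs, so both activation and inhibition register.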

activity, negative = inhibition, inactive:
CCCCSc1nnc2n(CCc3ccccc3)c(=O)c3c4c(sc3n12)COC(C)(C)C4 -12.7%, Nc1c2c(nc3ccccc13)N(C1CCCCC1)CC2 16.7%, C=CCNc1nc(N2CCCCC2)c(C#N)c2c1CN(Cc1ccccc1)CC2 -3.92%, Cc1cc(N2C(=O)C(=O)/C(=C(/O)c3ccccc3)C2c2cccc(Br)c2)no1 (stereo not given) -23.1%, COC(=O)CN(c1nc(C)c(Br)c(OC)n1)S(=O)(=O)c1ccc(C)cc1 7.73%, COc1ccc(Nc2cc(C)nc3ccccc23)cc1 5.77%, Cc1ccc(S(=O)(=O)c2cc3c(=O)n4ccccc4nc3n(C)c2=N)cc1 26.2%, CCOc1ccc2c(C)nc(NC3=NC(C)(C)C=C(C)N3)nc2c1 25.6%, O=S(=O)(c1cccc(-c2csc(-c3ccccc3)n2)c1)N1CCOCC1 -9.15%, N#Cc1c(N2CCOCC2)nc(N2CCCCC2)c2c1CCN(C1CCCCC1)C2 4.09%, C=CCn1c(=O)c(C(=O)NCCN(CC)CC)c(O)c2ccccc21 8.32%, CCCSc1nnc2n(-c3ccccc3OC)c(=O)c3c4c(sc3n12)CCC4 15%, CC(=O)OCC(=O)[C@@]1(O)CC[C@H]2[C@@H]3CCC4=CC(=O)CC[C@]4(C)[C@H]3[C@@H](O)C[C@@]21C -11.6%, CN1CCN(c2nc3c(c(=O)n(C)c(=O)n3C)n2Cc2cccc3ccccc23)CC1 -2.69%, O=C(c1ccc(F)cc1)N1CCC(N2CCCCCC2)CC1 -3.47%, CCCCNC(=O)C(C#N)c1nc2ccccc2nc1N1CCN(Cc2ccc3c(c2)OCO3)CC1 (stereo not given) -8.12%, Cn1nnc2c(sc3nc(N4CCOCC4)c4c(c32)CCCC4)c1=O -0.897%, O=S(=O)(c1ccc(Cl)cc1)N1CCC(N2CCCCCC2)CC1 3.47%, COc1ccc(Cn2c(N)c(C#N)c3nc4ccccc4nc32)cc1OC 11.6%, Cc1ccc(S(=O)(=O)/C(C#N)=C/c2c(N3CCN(C)CC3)nc3c(C)cccn3c2=O)cc1 -7.22%, CCCCCc1ccc(-c2ccc(=O)[nH]n2)cc1 13.6%, C=CCOn1c(=O)c(-c2cc3ccccc3o2)[n+]([O-])c2ccccc21 -8.42%, CCOC(=O)/C(C#N)=C1\Nc2ccccc2N=C1N(CC(C)C)CC(C)C -4.73%, COc1ccc(-n2c(SCC(N)=O)nc3sc4c(c3c2=O)CCN(C)C4)cc1 2.19%, CCCc1nc(N2CCCC2)c(C#N)c2c1CCCC2 10.3%, CCOc1nc(SCCOc2ccc(C)cc2)nc(N(C)C)n1 -4.82%, CCN(CC)CCNc1nc(-c2ccco2)c2c(c1C#N)CC(C)(C)OC2 14.7%, CCN1CC2=C(OC(N)=C(C#N)C2c2ccccc2)/C(=C\c2ccccc2)C1 (stereo not given) -29.2%, Clc1ccc(Cl)c(-c2ccc(/C=N/c3ncn[nH]3)o2)c1 -6.04%, Cc1ccc2c(c1)[C@@H]1CN(C)CC[C@@H]1N2S(=O)(=O)c1ccc(F)cc1 5.84%, O=c1[nH]c(=O)n(Cc2ccco2)c2c1C(C(F)(F)F)(C(F)(F)F)N=C(c1ccco1)N2 -26.4%, COc1ccc(-c2nc3c(Br)c(N)c(Br)cc3o2)cc1 8.24%, c1ccc(C2Nc3ccccc3-c3nc4ccccc4n32)nc1 (stereo not given) -0.281%, C=CC[N+](C)(C)CCCNC(=O)/C=N/O 4.74%, CCCSc1nc(N2CCCC2)c2c(c1C#N)CC(C)(C)OC2 6.07%, COc1ccc(/C=N/n2cncn2)cc1CSc1ccccn1 10.6%, CCC(=O)Nc1nc2ccccc2n1Cc1ccccc1C 2.77%, CCCCOc1ccc(C(=O)OC2CC(C)N(C)CC2C)cc1 (stereo not given) 1.35%, Nc1nc2n(n1)C(c1cccs1)CC(c1ccc(F)cc1)N2 (stereo not given) 1.08%, CCCc1cc(NCCCCO)n2c(nc3ccccc32)c1C#N -4.18%

biological target: Glucocorticoid receptor (Homo sapiens) (UniProt P04150); assay: GR-GFP Redistribution (AID 450;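 active = compounds whose dose series gives a full or clear partial fitted curve of increased nuclear translocation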; note: potency is the fitted concentration of half-maximal effect); conditions: U2OS GR-GFP nuclear translocation, laser cytometry, 2 h; series mostly up to 20.6 µM
Sequence (P04150 whole entry, looked up): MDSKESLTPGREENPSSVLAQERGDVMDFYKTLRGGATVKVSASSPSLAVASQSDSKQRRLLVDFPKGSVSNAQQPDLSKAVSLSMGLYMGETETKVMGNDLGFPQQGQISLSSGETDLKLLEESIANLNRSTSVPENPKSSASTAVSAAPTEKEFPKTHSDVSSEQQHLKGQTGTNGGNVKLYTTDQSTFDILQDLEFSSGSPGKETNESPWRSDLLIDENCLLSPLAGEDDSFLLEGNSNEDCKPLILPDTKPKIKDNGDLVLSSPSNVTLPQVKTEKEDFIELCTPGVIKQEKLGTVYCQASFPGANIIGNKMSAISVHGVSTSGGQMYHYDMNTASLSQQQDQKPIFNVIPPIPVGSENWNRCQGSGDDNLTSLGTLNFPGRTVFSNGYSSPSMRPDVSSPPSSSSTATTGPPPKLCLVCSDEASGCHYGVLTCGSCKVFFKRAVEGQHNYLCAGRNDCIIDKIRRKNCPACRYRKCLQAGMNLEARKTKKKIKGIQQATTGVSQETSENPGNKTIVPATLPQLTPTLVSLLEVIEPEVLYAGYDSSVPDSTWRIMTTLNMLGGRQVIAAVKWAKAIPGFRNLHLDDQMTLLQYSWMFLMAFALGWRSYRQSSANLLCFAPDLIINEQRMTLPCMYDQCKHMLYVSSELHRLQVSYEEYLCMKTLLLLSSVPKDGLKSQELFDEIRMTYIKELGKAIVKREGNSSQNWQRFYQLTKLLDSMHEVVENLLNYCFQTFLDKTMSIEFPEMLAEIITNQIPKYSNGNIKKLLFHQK

Potency, inactive:
CCCCSc1nnc2n(CCc3ccccc3)c(=O)c3c4c(sc3n12)COC(C)(C)C4 > 20.6 µM, Nc1c2c(nc3ccccc13)N(C1CCCCC1)CC2 > 20.6 µM, C=CCNc1nc(N2CCCCC2)c(C#N)c2c1CN(Cc1ccccc1)CC2 > 20.6 µM, Cc1cc(N2C(=O)C(=O)/C(=C(/O)c3ccccc3)C2c2cccc(Br)c2)no1 (stereo not given) > 20.6 µM, COC(=O)CN(c1nc(C)c(Br)c(OC)n1)S(=O)(=O)c1ccc(C)cc1 > 20.6 µM, COc1ccc(Nc2cc(C)nc3ccccc23)cc1 > 20.6 µM, Cc1ccc(S(=O)(=O)c2cc3c(=O)n4ccccc4nc3n(C)c2=N)cc1 > 20.6 µM, CCOc1ccc2c(C)nc(NC3=NC(C)(C)C=C(C)N3)nc2c1 > 20.6 µM, O=S(=O)(c1cccc(-c2csc(-c3ccccc3)n2)c1)N1CCOCC1 > 20.6 µM, N#Cc1c(N2CCOCC2)nc(N2CCCCC2)c2c1CCN(C1CCCCC1)C2 > 20.6 µM, C=CCn1c(=O)c(C(=O)NCCN(CC)CC)c(O)c2ccccc21 > 20.6 µM, CCCSc1nnc2n(-c3ccccc3OC)c(=O)c3c4c(sc3n12)CCC4 > 20.6 µM, CC(=O)OCC(=O)[C@@]1(O)CC[C@H]2[C@@H]3CCC4=CC(=O)CC[C@]4(C)[C@H]3[C@@H](O)C[C@@]21C > 20.6 µM, CN1CCN(c2nc3c(c(=O)n(C)c(=O)n3C)n2Cc2cccc3ccccc23)CC1 > 20.6 µM, O=C(c1ccc(F)cc1)N1CCC(N2CCCCCC2)CC1 > 20.6 µM, CCCCNC(=O)C(C#N)c1nc2ccccc2nc1N1CCN(Cc2ccc3c(c2)OCO3)CC1 (stereo not given) > 20.6 µM, Cn1nnc2c(sc3nc(N4CCOCC4)c4c(c32)CCCC4)c1=O > 20.6 µM, O=S(=O)(c1ccc(Cl)cc1)N1CCC(N2CCCCCC2)CC1 > 20.6 µM, COc1ccc(Cn2c(N)c(C#N)c3nc4ccccc4nc32)cc1OC > 20.6 µM, Cc1ccc(S(=O)(=O)/C(C#N)=C/c2c(N3CCN(C)CC3)nc3c(C)cccn3c2=O)cc1 > 20.6 µM, CCCCCc1ccc(-c2ccc(=O)[nH]n2)cc1 > 20.6 µM, C=CCOn1c(=O)c(-c2cc3ccccc3o2)[n+]([O-])c2ccccc21 > 20.6 µM, CCOC(=O)/C(C#N)=C1\Nc2ccccc2N=C1N(CC(C)C)CC(C)C > 20.6 µM, COc1ccc(-n2c(SCC(N)=O)nc3sc4c(c3c2=O)CCN(C)C4)cc1 > 20.6 µM, CCCc1nc(N2CCCC2)c(C#N)c2c1CCCC2 > 20.6 µM, CCOc1nc(SCCOc2ccc(C)cc2)nc(N(C)C)n1 > 20.6 µM, CCN(CC)CCNc1nc(-c2ccco2)c2c(c1C#N)CC(C)(C)OC2 > 20.6 µM, CCN1CC2=C(OC(N)=C(C#N)C2c2ccccc2)/C(=C\c2ccccc2)C1 (stereo not given) > 20.6 µM, Clc1ccc(Cl)c(-c2ccc(/C=N/c3ncn[nH]3)o2)c1 > 20.6 µM, Cc1ccc2c(c1)[C@@H]1CN(C)CC[C@@H]1N2S(=O)(=O)c1ccc(F)cc1 > 20.6 µM, O=c1[nH]c(=O)n(Cc2ccco2)c2c1C(C(F)(F)F)(C(F)(F)F)N=C(c1ccco1)N2 > 20.6 µM, COc1ccc(-c2nc3c(Br)c(N)c(Br)cc3o2)cc1 > 20.6 µM, c1ccc(C2Nc3ccccc3-c3nc4ccccc4n32)nc1 (stereo not given) > 20.6 µM, C=CC[N+](C)(C)CCCNC(=O)/C=N/O > 20.6 µM, CCCSc1nc(N2CCCC2)c2c(c1C#N)CC(C)(C)OC2 > 20.6 µM, COc1ccc(/C=N/n2cncn2)cc1CSc1ccccn1 > 20.6 µM, CCC(=O)Nc1nc2ccccc2n1Cc1ccccc1C > 20.6 µM, CCCCOc1ccc(C(=O)OC2CC(C)N(C)CC2C)cc1 (stereo not given) > 20.6 µM, Nc1nc2n(n1)C(c1cccs1)CC(c1ccc(F)cc1)N2 (stereo not given) > 20.6 µM, CCCc1cc(NCCCCO)n2c(nc3ccccc32)c1C#N > 20.6 µM
